Bioassay records (PubChem)
Pf growth 48h: inhibits P. falciparum growth in the first generation, 48 h | P. falciparum luciferase growth in erythrocytes, 48 h | Potency, µM (doses to about 28.7 µM), without a hit: at the highest dose activity change, negative = inhibition, hits mostly inhibitors | 5.9% of 310,000 active; further: potency means the concentration at half of the fitted maximal effect; on the % scale 0 is the no-effect control and ±100 the full control effect
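Growth was read as firefly luciferase luminescence after a 48 h, 37 C, 5% CO2 exposure of compounds to reporter-bearing P. falciparum cultures (0.1% parasitemia, 2% hematocrit final) in Albumax-supplemented RPMI 1640.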
HCMV antiviral: inhibitors of human cytomegalovirus | activity change, negative = inhibition, % at 57.5 µM | HFF cells, HCMV-luciferase reporter, 72 h; active compounds read low | 4.5% of 410,000 active; in the data active means activity change below about -60%; inconclusive means no clear call, values can overlap the other calls; inactive means above about -39%; further: on the % scale 0 is the no-effect control and ±100 the full control effect
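HFF cells seeded 16 h at 37C, treated with compounds, infected with luciferase-reporter HCMV at MOI 1 PFU/cell; luciferase read at 72 h post infection, normalized to buffer-only and Salinomycin controls.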
Pf growth 96h: inhibits malaria parasite growth, 96 h | P. falciparum luciferase reporter growth, 96 h | Potency, µM (top dose mostly 28.7 µM), for the others: top-dose activity change, negative = inhibition, usual class: inhibitors | 6.9% of 320,000 active | AID 504834; further: potency means the concentration at half of the fitted maximal effect; on the % scale 0 is the no-effect control and ±100 the full control effect
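P. falciparum expressing integrated firefly luciferase, in erythrocytes at 2% hematocrit, 0.05% parasitemia, incubated with compounds 96 h at 37 C, 5% CO2. Growth inhibition read as loss of luminescence; two-generation exposure targets delayed-death apicoplast inhibitors.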
Shiga toxin inh: blocks Shiga toxin action in Vero cells | Vero cells, Shiga toxin protein synthesis inhibition reporter | 9.2% of 290,000 active | inhibition, % at 38.7 µM | AID 2315; in the data active means inhibition mostly above about 28%, no sharp cut-off; inactive means mostly below about 43%; further: 0% is about no effect
Cycloheximide cs: affects cycloheximide protein synthesis inhibition readout, counter-screen; cell reporter, cycloheximide protein synthesis inhibition counterscreen; max response, %; 12% of 300,000 active; AID 2314; in the data active means max response mostly above about 13%, no sharp cut-off; inactive means mostly below about 14%; further: read at 38.3 µM for the half of the compounds with a filed dose; 0% is about no effect
Numbers without * were called inactive; ? = inconclusive; · = no result shown; + = active, no number; ! = a repeat was not active; [ ] = dose if it differs, or a comment. This is a sample that favours compounds with a hit; in the whole collection about 20% have one here. Unless noted, the call rests on the fitted dose curve; in most records, active means well fitted inhibition curve with a large enough effect; inconclusive means small, poorly fitted or top-dose-only effect, or another doubt; inactive means no such curve, though single readings can be large or run the other way.

SMILES	Pf growth 48h	HCMV antiviral	Pf growth 96h	Shiga toxin inh	Cycloheximide cs
CC(C)(C)OC(=O)N[C@@H](Cc1ccccc1)c1nnc(S(=O)(=O)Cc2ccccc2)o1	41%	109	·	17	42
C=CCOC(=O)C(=O)/C=C/c1ccc2c(c1)Cc1ccccc1-2	0%	-21	0%	25	14*
O=C1NC2(CCCCCC2)C(=O)N1Cc1ccccc1Br	9%	5	35%	-9	-6
C=C1CC2C(CC[C@]3(C)C(=O)CCC23)[C@]2(C)C=CC(=O)C=C12 (some centres not stated)	?	·	13µM*	·	·
Cc1nn(-c2ccc(C(=O)O)cc2)c(C)c1Cl	53%	?	34%	58*	25*
O=C(CCCN1C(=O)/C(=C/c2ccccc2Cl)SC1=S)NNC(=O)c1ccc(Cl)cc1Cl	?	-64*	4%	2	-8
COc1ccc(COC(=O)C2=C(C)NC(=O)NC2c2ccc(F)cc2)cc1 (configuration not stated)	?	-75*	2.9µM*	0	-3
CC(=O)N1CCN(c2ccccc2NC(=O)c2ccc(Br)o2)CC1	-12%	-4	-4%	-14	2
COc1cccc(C2=CC(=O)CCC2)c1OC	·	17	·	·	·
CNC(=O)OCc1nc(SSC(C)(C)C)n(C)c1COC(=O)NC	·	-76*	·	·	·
Cc1ccc(CNc2ncnc(N)c2[N+](=O)[O-])cc1	68%	-61*	107%	26	-3
CC(=O)c1sc(NC(=O)CSC(C)C(=O)Nc2cc(C)on2)nc1-c1ccccc1 (configuration not stated)	-17%	-28	?	·	·
CCSc1nnc(NC(=O)c2cccc(OCc3c(C)noc3C)c2)s1	?	-4	?	26	14
CCOc1ccc(C(c2c(NC(=O)c3ccccc3)sc(C)c2C)N2CCN(CCO)CC2)cc1 (configuration not stated)	?	-36	5.2µM*	20	16*
CCCS(=O)(=O)c1ncc(Cl)c(C(=O)Nc2c(C(=O)Nc3ccccc3)oc3ccccc23)n1	·	-31	·	·	·
N#Cc1nc(-c2ccc(OCc3ccccc3)cc2)oc1N1CCC(C(N)=O)CC1	?	-37	?	11	10
Cc1nc(Nc2ccccc2)sc1C(=O)c1ccccc1	26%	50	?	58*	47*
CCOC(=O)c1oc2ccccc2c1NC(=O)c1ccc2c(c1)OCO2	12%	-5	13µM*	-6	-3
COc1cccc(/C=C/c2nc(C#N)c(N3CCCCC3)o2)c1	·	-8	·	·	·
Cc1ccc(C)c2sc(N3CCN(C(=O)c4ccc([N+](=O)[O-])o4)CC3)nc12	0.83µM*	-7	0.33µM*	·	·
CC(C)(C)NCC(O)c1cc(Cl)c(N)c(Cl)c1 (configuration not stated)	12µM*	46	11µM*!	-3	5
CCN1CCN(Cc2ccc(NC(=O)c3ccc(C)c(NC(=O)c4c[nH]c5cc(C(F)(F)F)ccc5c4=O)c3)cc2C(F)(F)F)CC1	0.59µM*	-98*	0.52µM*	-4	-5
NC(=S)N/N=C/c1ccccc1OC(=O)c1cc2ccccc2oc1=O	0.33µM*	+	0.59µM*	31	20
CN(C)S(=O)(=O)c1ccc(C(=O)Nc2cccc(C(=O)O)c2)cc1	62%	20	·	-15	-2
CCCc1nnc(SCC(=O)Nc2ccccc2F)o1	20%	196	-27%	1	6
SMILES	Pf growth 48h	HCMV antiviral	Pf growth 96h	Shiga toxin inh	Cycloheximide cs
Cc1nn(C)c(C)c1N1C(=O)c2cccc3c(N)ccc(c23)C1=O	-18%	4	?	-2	-4
Clc1ccc(Nc2ncnc3ccc(Br)cc23)cc1	7.4µM*	-83*	4.1µM*	71	-1
Cc1cc(C(=O)Nc2ccc(N3CCOCC3)c(Cl)c2)c(C)o1	93%	67	53%	42*	34*
CC(=O)Nc1sc(N/N=C\c2ccccc2F)nc1-c1cccs1	?	?	-59%	62*	38*
CN1C(=O)C2(NC(=O)c3ccccc3N2C)c2ccccc21 (configuration not stated)	0%	89	50%	-5	-2
O=C(CCSc1ccccc1)Nc1nc2c(s1)CCCC2	48%	37	·	162*	31*
CC1(C)CC(=O)C(N=Nc2ccc(F)cc2)=C(O)C1	-9%	-29	12%	-20	5
c1ccc(-c2cc(-c3nc4ccccc4[nH]3)c3ccccc3n2)cc1	?	-94*	?	13	6
Cc1ccc(C(=O)N(C)CC(=O)Nc2ccc(F)c(F)c2F)o1	-12%	-35	-11%	15	6
CC(C)CCN1CCN(Cc2cccn2-c2ccc(Cl)cn2)CC1CCO (configuration not stated)	9.3µM*	-23	0%	-8	2
CN(CC(=O)Nc1cccc(F)c1)C(=O)CSc1ccccc1	?	-23	33%	·	·
CC(C)(C)[C@H]1COC(=O)[C@H](Cc2ccc(F)cc2)CC/C=C/C[C@@H](CC(=O)N[C@H](CO)Cc2ccccc2)C(=O)N1	·	-1	·	·	·
CCOC(=O)c1cnc2sc3c(n2c1=O)CCCC3	?	-24	?	92*	43*
Cc1cc(NC(=O)CCCn2cnc([N+](=O)[O-])n2)no1	3%	-3	21%	-6	1
N#Cc1cccc(-c2csc(C(O)(c3ccccc3)C(F)(F)F)n2)c1 (configuration not stated)	·	-18	·	·	·
O=C(NCc1cccnc1)c1ccccc1[N+](=O)[O-]	1%	?	?	-1	-2
N/C(=N\OC(=O)CCCOc1ccccc1)c1ccc(Br)cc1	8%	27	?	-11	1
COc1ccccc1[C@@H]1C(c2cccc(Cl)c2)=NN(c2ccccc2)[C@H]1C(=O)N1CCOC1=O	15µM*	·	10µM*	12	9
N#Cc1ccc(C(=O)Nc2nc3ccccc3[nH]2)cc1	63%	90	156%	59*	35*
Cc1ccc2nc(NC(=O)CN3C(=O)C4CC=CCC4C3=O)sc2c1 (configuration not stated)	33%	25	65%	14	14*
CCn1c(NCc2cc(OC)c(OC)c(OC)c2)nc2ccccc21	-5%	-4	0.23µM*	-3	-8
Cn1nc(C(F)(F)F)c(-c2ccc(F)cc2)c1NC(=O)Nc1ccc(F)cc1	0.83µM*	?	0.47µM*	-6	2
Cc1c(C(=O)OC2CCCCC2)[nH]c2c1C(=O)CC(C)(C)C2	8%	14	·	61	12
COc1cc(OC)cc(-c2nnc3n2N=C(c2ccccc2OC)CS3)c1	·	·	·	-7	-2
